According to the supplement of paper PMC10849652:
The full data set covers some 7,900 targets. This sample favours those with a hit. About 0.6% of all pairs of compound and target were hits.

Experiments:
Assay in all cases: log2 fold change, soluble protein after heating vs DMSO (PISA); higher = thermal stabilisation; K562 cells, 10 uM, 30 min; active = over 0.2 and 3.5 SD of the protein, either way, in both replicates (recomputed)
[1] = compound: C1COCCN1CCN2C3=CC=CC=C3N=C2NC(=O)C4=CC(=CC=C4)[N+](=O)[O-] [IRAK-1-4 Inhibitor I]
How it was run: (§1)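 Thermal stability values are relative to control samples and come from duplicates. They are expressed as log2 fold changes. For measurement, K562 cells (2×10^6 cells/mL) received 10 μM compound for 30 min, and aliquots were heated for 3 min over 48°C-58°C, pooled, and extracted at 4°C in PBS with 0.5% NP-40. Soluble protein, the supernatant after 21,000xg for 90 min, was quantified by TMTpro 16plex LC-MS/MS with equalised channel sums.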

[2] = compound: C=CC(=O)N1CCC[C@@H](n2nc(-c3ccc(Oc4ccccc4)cc3)c3c(N)ncnc32)C1 [ibrutinib]
How it was run: as §1

[3] = compound: CC(=O)c1cnc2ccc(-c3cc(Cl)c(O)c(Cl)c3)nc2c1N[C@H]1CC[C@H](CN(C)C)CC1
How it was run: as §1

[4] = compound: CC(C)(C)Cn1c(N)nc2ccc(-c3[nH]c(C(C)(C)C)nc3-c3ccc(F)cc3)nc21 [ralimetinib]
How it was run: as §1

[5] = compound: CC(C)(O)CC(=O)NCCn1ccc2ncnc(Nc3ccc(Oc4cccc(C(F)(F)F)c4)c(Cl)c3)c21
How it was run: as §1

[6] = compound: CC(C)C1=C2N=C(C=C(N2N=C1)NCC3=CC=CC=C3)NCCCCCCN
How it was run: as §1

[7] = compound: CC(C)C[C@@H](C=O)NC(=O)[C@H](CC(C)C)NC(=O)[C@H](CC(C)C)NC(=O)OCc1ccccc1
How it was run: as §1

[8] = compound: CC(C)N(C[C@H]1O[C@@H](n2cnc3c(N)ncnc32)[C@H](O)[C@@H]1O)[C@H]1C[C@@H](CCc2nc3cc(C(C)(C)C)ccc3[nH]2)C1 [pinometostat]
How it was run: as §1

[9] = compound: CC1=C(C(CC(=O)N1)C2=CC=C(C=C2)C(F)(F)F)C(=O)NC3=C(C=C4C(=C3)C=NN4)F
How it was run: as §1

[10] = compound: CC1=C(C2=C(C=C1)C(=O)C3=CC=CC=C3N2CCCN)C
How it was run: as §1

[11] = compound: CC1=C(C=C(C=C1)NC(=O)C2=CC(=CC=C2)C(C)(C)C#N)NC3=CC4=C(C=C3)N=CN(C4=O)C
How it was run: as §1

[12] = compound: CC1=C(C=C(C=C1)NC(=O)C2=CC(=CC=C2)N(C)C)NC(=O)C3=CC=C(C=C3)O
How it was run: as §1

[13] = compound: CC1=CC=C(C=C1)SC2=C3C=C(SC3=CN=C2)C(=O)N
How it was run: as §1

[14] = compound: CC1=NC(=CC=C1)C2=C(N=C(N2)C(C)(C)C)C3=CC4=NC=CN=C4C=C3
How it was run: as §1

[15] = compound: CCCCN(Cc1ccc(C(=O)NO)cc1)C(=O)Nc1ccccc1 [Nexturastat A]
How it was run: as §1

[16] = compound: CCCS(=O)(=O)Nc1ccc(F)c(C(=O)c2c[nH]c3ncc(-c4ccc(Cl)cc4)cc23)c1F [vemurafenib]
How it was run: as §1

[17] = compound: CCCS(=O)(=O)Nc1ccc(F)c(C(=O)c2c[nH]c3ncc(Cl)cc23)c1F
How it was run: as §1

[18] = compound: CCCc1cc(C)[nH]c(=O)c1CNC(=O)c1cc(-c2ccnc(N3CCN(C)CC3)c2)cc2c1cnn2C(C)C
How it was run: as §1

[19] = compound: CCN(CC)Cc1ccc2cc(COC(=O)Nc3ccc(C(=O)NO)cc3)ccc2c1 [givinostat]
How it was run: as §1

[20] = compound: CCN(CCCOc1ccc2c(Nc3cc(CC(=O)Nc4cccc(F)c4)[nH]n3)ncnc2c1)CCOP(=O)(O)O [barasertib]
How it was run: as §1

Measured: log2 fold change

HLTF (UniProt Q14527)
Chain of UniProt Q14527 (Q14527 whole entry, looked up): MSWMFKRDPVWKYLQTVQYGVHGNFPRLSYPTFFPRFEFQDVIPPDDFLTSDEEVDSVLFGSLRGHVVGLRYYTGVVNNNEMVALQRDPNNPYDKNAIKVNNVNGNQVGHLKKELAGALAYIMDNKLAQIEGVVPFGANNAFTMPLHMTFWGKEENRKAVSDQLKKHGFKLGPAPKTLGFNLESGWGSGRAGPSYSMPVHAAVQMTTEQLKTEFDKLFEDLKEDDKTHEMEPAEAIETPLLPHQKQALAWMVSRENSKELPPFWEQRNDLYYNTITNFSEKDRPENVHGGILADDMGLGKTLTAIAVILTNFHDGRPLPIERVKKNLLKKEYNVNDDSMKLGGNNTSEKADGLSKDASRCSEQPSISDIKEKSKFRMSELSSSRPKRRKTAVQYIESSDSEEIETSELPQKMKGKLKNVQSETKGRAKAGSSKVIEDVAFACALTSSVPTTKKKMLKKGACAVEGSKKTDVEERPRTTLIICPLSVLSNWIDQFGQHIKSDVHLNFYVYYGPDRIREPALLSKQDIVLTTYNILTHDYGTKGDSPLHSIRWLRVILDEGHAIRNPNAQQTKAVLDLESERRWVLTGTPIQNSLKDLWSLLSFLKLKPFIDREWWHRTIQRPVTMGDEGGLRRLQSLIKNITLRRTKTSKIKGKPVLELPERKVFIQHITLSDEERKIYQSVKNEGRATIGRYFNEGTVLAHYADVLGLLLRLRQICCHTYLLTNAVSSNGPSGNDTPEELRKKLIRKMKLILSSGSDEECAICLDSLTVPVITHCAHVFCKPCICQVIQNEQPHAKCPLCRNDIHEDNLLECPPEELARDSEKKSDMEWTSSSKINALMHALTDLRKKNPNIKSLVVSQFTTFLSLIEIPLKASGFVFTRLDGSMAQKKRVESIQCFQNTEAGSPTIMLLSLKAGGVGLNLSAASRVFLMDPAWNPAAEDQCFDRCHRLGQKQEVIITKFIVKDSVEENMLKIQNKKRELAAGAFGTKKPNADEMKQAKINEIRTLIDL
active: [6] 0.332
inactive: [1] -0.026 | [2] -0.028 | [3] -0.134 | [4] -0.016 | [5] -0.022 | [7] 0.109 | [8] -0.024 | [9] -0.049 | [10] 0.176 | [11] 0.04 | [12] -0.014 | [13] -0.056 | [14] 0.038 | [15] 0.019 | [16] 0.047 | [17] 0.048 | [18] 0.109 | [19] 0.018 | [20] 0.007

HDHD2 (UniProt Q9H0R4)
Chain of UniProt Q9H0R4 (Q9H0R4 whole entry, looked up): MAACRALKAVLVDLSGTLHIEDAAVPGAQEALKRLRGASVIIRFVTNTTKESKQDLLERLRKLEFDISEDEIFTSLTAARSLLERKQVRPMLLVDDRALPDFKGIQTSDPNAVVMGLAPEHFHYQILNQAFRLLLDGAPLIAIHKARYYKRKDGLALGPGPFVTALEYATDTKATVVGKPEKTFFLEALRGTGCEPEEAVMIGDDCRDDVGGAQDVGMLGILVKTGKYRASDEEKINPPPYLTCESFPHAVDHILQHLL
active: [15] -0.316
inactive: [1] 0.007 | [2] -0.019 | [3] 0.021 | [4] -0.006 | [5] -0.168 | [6] 0.024 | [7] -0.037 | [8] -0.018 | [9] -0.025 | [10] 0.003 | [11] 0.059 | [12] 0.028 | [13] 0.023 | [14] 0.014 | [16] 0.02 | [17] 0.007 | [18] -0.028 | [19] 0.007 | [20] 0.011

GYS1 (UniProt P13807)
Chain of UniProt P13807 (P13807 whole entry, looked up): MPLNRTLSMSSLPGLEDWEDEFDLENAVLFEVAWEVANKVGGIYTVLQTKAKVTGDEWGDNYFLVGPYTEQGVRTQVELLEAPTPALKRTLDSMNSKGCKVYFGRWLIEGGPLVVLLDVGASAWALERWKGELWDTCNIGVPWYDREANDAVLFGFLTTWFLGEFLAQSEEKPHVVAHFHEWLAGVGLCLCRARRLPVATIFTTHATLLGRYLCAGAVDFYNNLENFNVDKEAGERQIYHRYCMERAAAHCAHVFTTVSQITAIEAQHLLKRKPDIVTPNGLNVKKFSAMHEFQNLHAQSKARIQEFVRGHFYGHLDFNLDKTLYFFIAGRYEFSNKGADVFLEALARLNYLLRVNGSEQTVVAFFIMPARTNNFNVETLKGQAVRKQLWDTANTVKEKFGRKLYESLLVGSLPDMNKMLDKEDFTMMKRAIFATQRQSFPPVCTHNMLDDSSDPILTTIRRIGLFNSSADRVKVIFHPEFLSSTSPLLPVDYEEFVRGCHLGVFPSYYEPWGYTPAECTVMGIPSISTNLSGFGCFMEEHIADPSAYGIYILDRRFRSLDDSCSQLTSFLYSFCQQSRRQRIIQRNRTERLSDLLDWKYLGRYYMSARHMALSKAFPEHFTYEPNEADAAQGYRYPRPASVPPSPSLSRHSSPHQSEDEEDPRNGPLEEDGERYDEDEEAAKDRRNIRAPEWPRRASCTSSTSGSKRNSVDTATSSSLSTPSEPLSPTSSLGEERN
inactive: [1] -0.151 | [2] 0.009 | [4] 0.095 | [5] 0.158 | [6] -0.253 | [7] 0.141 | [8] 0.412 | [9] 0.042 | [10] 0.046 | [11] 0.057 | [12] -0.04 | [13] -0.068 | [14] -0.13 | [15] 0.515 | [16] 0.052 | [17] -0.01 | [18] 0.091 | [19] 0.108 | [20] -0.033
active: [3] -0.976

FBXO42 (UniProt Q6P3S6)
Chain of UniProt Q6P3S6 (Q6P3S6 whole entry, looked up): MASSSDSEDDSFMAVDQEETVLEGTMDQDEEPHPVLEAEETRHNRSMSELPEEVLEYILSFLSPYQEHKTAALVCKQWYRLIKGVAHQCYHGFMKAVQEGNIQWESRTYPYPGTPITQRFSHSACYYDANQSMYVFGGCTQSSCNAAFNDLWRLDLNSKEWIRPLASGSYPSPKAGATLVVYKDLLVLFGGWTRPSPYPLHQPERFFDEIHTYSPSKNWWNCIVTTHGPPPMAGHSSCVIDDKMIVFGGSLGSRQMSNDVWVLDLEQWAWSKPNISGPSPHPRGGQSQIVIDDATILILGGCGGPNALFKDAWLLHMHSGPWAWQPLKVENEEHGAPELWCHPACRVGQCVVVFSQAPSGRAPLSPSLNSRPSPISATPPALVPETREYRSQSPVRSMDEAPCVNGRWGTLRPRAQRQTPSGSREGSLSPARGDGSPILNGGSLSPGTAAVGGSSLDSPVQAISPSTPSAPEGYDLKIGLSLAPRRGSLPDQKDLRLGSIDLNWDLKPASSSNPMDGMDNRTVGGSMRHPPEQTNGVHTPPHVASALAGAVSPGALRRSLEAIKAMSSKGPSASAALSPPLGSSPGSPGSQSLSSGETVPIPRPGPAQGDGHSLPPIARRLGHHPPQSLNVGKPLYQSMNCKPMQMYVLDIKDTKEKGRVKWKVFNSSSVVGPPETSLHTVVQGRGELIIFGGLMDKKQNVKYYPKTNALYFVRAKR
inactive: [1] -0.103 | [2] -0.009 | [3] -0.108 | [4] -0.064 | [5] -0.093 | [6] -0.169 | [7] 0.011 | [8] -0.051 | [9] -0.038 | [10] 0.086 | [11] -0.033 | [12] 0.164 | [13] -0.038 | [14] 0.04 | [15] -0.072 | [16] -0.086 | [17] 0.083 | [18] -0.025 | [19] 0.09 | [20] 0.015

FBXO7 (UniProt Q9Y3I1)
Chain of UniProt Q9Y3I1 (Q9Y3I1 whole entry, looked up): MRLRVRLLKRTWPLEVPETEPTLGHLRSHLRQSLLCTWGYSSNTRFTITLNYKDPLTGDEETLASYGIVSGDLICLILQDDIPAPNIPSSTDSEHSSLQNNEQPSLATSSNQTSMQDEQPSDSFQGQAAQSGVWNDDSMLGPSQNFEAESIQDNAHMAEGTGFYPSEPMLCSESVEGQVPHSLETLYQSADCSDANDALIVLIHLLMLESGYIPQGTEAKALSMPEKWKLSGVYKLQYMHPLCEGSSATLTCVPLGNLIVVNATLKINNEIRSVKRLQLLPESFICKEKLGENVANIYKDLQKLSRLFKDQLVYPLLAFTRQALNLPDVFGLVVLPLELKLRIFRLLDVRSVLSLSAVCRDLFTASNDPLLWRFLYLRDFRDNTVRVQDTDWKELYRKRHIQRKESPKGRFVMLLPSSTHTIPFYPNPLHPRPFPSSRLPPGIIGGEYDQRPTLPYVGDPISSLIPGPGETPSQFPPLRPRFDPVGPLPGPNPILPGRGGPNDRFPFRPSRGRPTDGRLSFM
inactive: [1] -0.008 | [2] 0.036 | [3] -0.024 | [4] -0.005 | [5] -0.068 | [6] 0.001 | [7] -0.013 | [8] 0.042 | [9] -0.021 | [10] 0.044 | [11] -0.048 | [12] -0.028 | [13] 0.004 | [14] -0.014 | [15] 0.047 | [16] 0.017 | [17] -0.022 | [18] -0.026 | [19] 0.03 | [20] 0.02

GNL1 (UniProt P36915)
Chain of UniProt P36915 (P36915 whole entry, looked up): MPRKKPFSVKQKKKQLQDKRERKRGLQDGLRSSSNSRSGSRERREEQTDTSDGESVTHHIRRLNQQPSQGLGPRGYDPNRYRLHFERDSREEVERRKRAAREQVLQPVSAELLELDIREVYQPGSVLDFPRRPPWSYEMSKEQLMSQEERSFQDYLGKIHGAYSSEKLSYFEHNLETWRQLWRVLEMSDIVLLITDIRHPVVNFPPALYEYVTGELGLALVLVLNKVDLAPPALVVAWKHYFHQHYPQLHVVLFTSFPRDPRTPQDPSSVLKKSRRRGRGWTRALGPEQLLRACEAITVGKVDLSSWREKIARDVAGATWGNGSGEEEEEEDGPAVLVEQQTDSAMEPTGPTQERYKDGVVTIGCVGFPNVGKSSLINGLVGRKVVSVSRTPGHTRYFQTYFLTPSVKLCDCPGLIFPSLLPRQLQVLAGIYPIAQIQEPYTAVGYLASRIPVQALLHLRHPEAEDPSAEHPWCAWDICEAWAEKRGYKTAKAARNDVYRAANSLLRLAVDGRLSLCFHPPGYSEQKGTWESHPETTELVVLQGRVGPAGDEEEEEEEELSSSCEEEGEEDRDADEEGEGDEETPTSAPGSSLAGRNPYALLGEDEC
inactive: [1] 0.07 | [2] 0.037 | [3] 0.046 | [4] 0.011 | [5] -0.063 | [6] -0.03 | [7] -0.014 | [8] -0.006 | [9] -0.037 | [10] -0.086 | [11] 0.019 | [12] -0.014 | [13] 0.032 | [14] 0.036 | [15] -0.031 | [16] -0.01 | [17] 0.081 | [18] 0.002 | [19] -0.033 | [20] 0.017

GHDC (UniProt Q8N2G8)
Chain of UniProt Q8N2G8 (Q8N2G8 whole entry, looked up): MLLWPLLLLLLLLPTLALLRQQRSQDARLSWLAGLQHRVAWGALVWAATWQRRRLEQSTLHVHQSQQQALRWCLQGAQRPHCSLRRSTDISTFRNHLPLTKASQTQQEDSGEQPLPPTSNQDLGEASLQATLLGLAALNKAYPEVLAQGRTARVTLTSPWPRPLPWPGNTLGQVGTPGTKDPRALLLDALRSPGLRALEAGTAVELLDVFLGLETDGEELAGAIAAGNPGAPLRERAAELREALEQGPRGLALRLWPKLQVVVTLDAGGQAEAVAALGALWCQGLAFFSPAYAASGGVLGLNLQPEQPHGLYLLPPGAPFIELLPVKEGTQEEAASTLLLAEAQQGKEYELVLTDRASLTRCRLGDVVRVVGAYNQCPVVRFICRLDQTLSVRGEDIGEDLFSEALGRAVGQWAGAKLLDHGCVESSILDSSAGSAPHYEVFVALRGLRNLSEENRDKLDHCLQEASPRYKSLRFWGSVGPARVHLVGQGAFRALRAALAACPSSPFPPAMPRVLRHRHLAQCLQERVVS
inactive: [1] 0.014 | [2] 0.015 | [3] -0.036 | [4] 0.007 | [5] 0.037 | [7] 0.018 | [8] -0.015 | [9] 0.025 | [10] -0.011 | [11] -0.028 | [12] 0.057 | [13] -0.03 | [14] -0.021 | [15] -0.113 | [16] -0.041 | [17] -0.044 | [18] -0.011 | [19] -0.025 | [20] -0.008
active: [6] -0.277

H1FX (UniProt Q92522)
Chain of UniProt Q92522 (Q92522 whole entry, looked up): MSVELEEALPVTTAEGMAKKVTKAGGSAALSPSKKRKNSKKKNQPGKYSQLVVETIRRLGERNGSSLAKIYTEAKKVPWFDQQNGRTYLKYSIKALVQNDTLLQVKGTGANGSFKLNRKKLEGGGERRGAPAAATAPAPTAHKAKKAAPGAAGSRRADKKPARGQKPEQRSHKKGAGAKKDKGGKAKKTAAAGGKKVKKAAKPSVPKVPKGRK
inactive: [1] -0.171 | [2] 0.077 | [3] 0.231 | [4] 0.204 | [5] 0.031 | [6] 0.13 | [7] 0.09 | [8] 0.246 | [9] 0.02 | [11] 0.081 | [12] -0.059 | [13] -0.106 | [14] -0.222 | [15] 0.278 | [16] -0.083 | [17] -0.077 | [18] 0.176 | [19] -0.034 | [20] -0.129
active: [10] -0.718
